Measured values taken from ChEMBL document CHEMBL3988442, “University of Dundee, Small-Polar-MMV Screening Library” (2021).
Out of some 69,000 compounds screened, about 1,000 (1.4%) showed an effect of 50% or more. What follows is part of a selection rich in strong results, with near analogues and random picks from the rest.

Tested on: Leishmania donovani
Test: Leishmania intramacrophage assay
Assay type: functional, organism-based
Parameters: scale not given: in the data most compounds retested in dose-response had high values

Cc1noc([C@]23COC[C@H]2CN(C(=O)COC2CCCC2)C3)n1
Percent Effect (30.3 µM, […]): 14.27%

Cc1noc([C@]23COC[C@H]2CN(C(=O)Cc2ccsc2)C3)n1
Percent Effect (30.3 µM, […]): 57.44%

CCOCC(=O)N1C[C@@H]2COC[C@]2(c2nc(C)no2)C1
Percent Effect (30.3 µM, […]): 46.85%

O=C(O)C(F)(F)F.c1cc(CN2CCC3(CCOCC3COCC3CC3)CC2)co1 (centres undefined)
Percent Effect (30.3 µM, […]): 12%

Fc1cccc(N2CCCC3(CN(Cc4nccs4)CCO3)C2)c1.O=C(O)C(F)(F)F.O=C(O)C(F)(F)F (centres undefined)
Percent Effect (30.3 µM, […]): 41.24%

Fc1cccc(N2CCCC3(C2)CN(c2ncccn2)CCO3)c1.O=C(O)C(F)(F)F.O=C(O)C(F)(F)F (centres undefined)
Percent Effect (30 µM, 30.03 µM): 0.139%

c1ccc(C2=NOC3(CCN(Cc4c[nH]c5ccccc45)CC3)C2)cc1
Percent Effect (30.3 µM, […]): 96.36%

c1cncc(C2=NOC3(CCN(Cc4c[nH]c5ccccc45)CC3)C2)c1
Percent Effect (30.3 µM, […]): 11.25%

CC(C)C1=NOC2(CCN(Cc3c[nH]c4ccccc34)CC2)C1
Percent Effect (30.3 µM, […]): 1.888%

CN(C(=O)c1ccc(S(=O)(=O)NC(C)(C)C)cc1)C1(C#N)CCC1
Percent Effect (30.3 µM, […]): 6.383%

CC(C)=CCN1CCC(c2nnc(CN3CCN(C)CC3)n2C)CC1
Percent Effect (30.3 µM, […]): 50.84%

CN1CCN(Cc2nnc(C3CCN(CC4CC4)CC3)n2C)CC1
Percent Effect (30 µM, 30.03 µM): 36.3%

CN1CCC(c2nnc(CN3CCC(O)CC3)n2C)CC1
Percent Effect (30 µM, 30.03 µM): 13.07%

CCc1sc(-c2nnc(CNC(C)Cn3cccn3)o2)cc1C (centres undefined)
Percent Effect (30.3 µM, […]): -1.714%

O=C(c1cnc(Nc2ccccc2)nc1)N1CCC(O)(CO)CC1
Percent Effect (30.3 µM, […]): -16.52%

c1ccc(Cn2cccn2)c(CNCc2cnc(N3CCCC3)nc2)c1
Percent Effect (30.3 µM, […]): 54.07%

CC(Cn1cccn1)NCc1cnc(N2CCCC2)nc1 (centres undefined)
Percent Effect (30.3 µM, […]): 6.002%

c1cnn(CCNCc2cnc(N3CCCC3)nc2)c1
Percent Effect (30.3 µM, […]): 36.96%

O=C(O)C(F)(F)F.O=C(O)C(F)(F)F.c1coc(CN2CCCn3c(CN4CCOCC4)nnc3C2)c1
Percent Effect (30.3 µM, […]): 2.025%

O=c1ccc(-c2cccs2)nn1CN1CCN(c2ccccn2)CC1
Percent Effect (30.3 µM, […]): 5.805%

CSCc1cccc(S(=O)(=O)NCCO)c1
Percent Effect (30.3 µM, […]): 7.47%

CCNS(=O)(=O)c1cccc(CSC)c1
Percent Effect (30.3 µM, […]): 64.35%

CCN(CC)CCNS(=O)(=O)c1cccc(CSC)c1
Percent Effect (30.3 µM, […]): -28.14%

O=C(NCc1ccccn1)NC1CCOc2ccccc21 (centres undefined)
Percent Effect (30 µM, 30.03 µM): 24.88%

Cc1cc(CN(C)C(=O)c2ccc(F)cc2F)no1
Percent Effect (30.3 µM, […]): -6.199%

Cc1ccc(CN2CCCC(c3cnccn3)C2)s1 (centres undefined)
Percent Effect (30.3 µM, […]): 27.06%

Cc1ccc(CN2CCC(c3cnccn3)CC2)s1
Percent Effect (30.3 µM, […]): 12.08%

Cc1ccc(CN2CCOC(c3cnccn3)C2)s1 (centres undefined)
Percent Effect (30.3 µM, […]): 57.91%

COc1ccc(CNC(C)c2ccc(Cl)c(Cl)c2)c(OC)c1OC (centres undefined)
Percent Effect (30.3 µM, […]): 55.53%

COc1ccc(CNC(C)c2ccc(Cl)cc2)c(OC)c1OC (centres undefined)
Percent Effect (30.3 µM, […]): 11.12%

COc1ccc(CNC(C)c2cccc(Cl)c2)c(OC)c1OC (centres undefined)
Percent Effect (30 µM, 30.03 µM): 25.49%

Cc1sc2nc(C(F)(F)F)nc(N3CCN(C)CC3)c2c1C
Percent Effect (30.3 µM, […]): 9.999%

CCOC(=O)N1CCN(c2nc(CCN)nc3sc(C)c(C)c23)CC1
Percent Effect (30.3 µM, […]): 81.77%

Cc1sc2nc(CCN)nc(N3CCC(N4CCCC4)CC3)c2c1C
Percent Effect (30.3 µM, […]): 27.1%

Cc1sc2nc(CCN)nc(N3CCN(S(C)(=O)=O)CC3)c2c1C
Percent Effect (30.3 µM, […]): -0.9568%

Cc1sc2nc(CCN)nc(N3CCS(=O)(=O)CC3)c2c1C
Percent Effect (30.3 µM, […]): 0.7518%

Cc1sc2nc(CCN)nc(N3CC(N4CCCCC4)C3)c2c1C
Percent Effect (30.3 µM, […]): 85.94%

Cc1ccc(NC(=O)N2CCOC(C)(c3cnn(C)c3)C2)c(C)c1 (centres undefined)
Percent Effect (30.3 µM, […]): 12.13%

Cc1nn(C)c(C)c1S(=O)(=O)N(C)Cc1nn(C)c(Cl)c1Cl
Percent Effect (30.3 µM, […]): 1.519%

Cc1cn2c(n1)CCC(NC(=O)c1oc(Br)cc1C)C2 (centres undefined)
Percent Effect (30 µM): 33.37%

N#Cc1ccc(N2CC3(CCN(c4nccs4)C3)C2)nc1.O=CO.O=CO
Percent Effect (30.3 µM, […]): 9.16%

CCN1CC2(CCN(CCOc3ccc(F)cc3)CC2)CC1=O
Percent Effect (30.3 µM, […]): 52.2%

O=C1CC2(CCCC2)CN1CCOc1ccc(F)cc1
Percent Effect (30.3 µM, […]): 12.36%

CCN1CC2(CCC1=O)CCN(CCOc1ccc(F)cc1)CC2
Percent Effect (30.3 µM, […]): 19.57%

Cn1cc(C(=O)OC2CN(c3nc4c(C(F)(F)F)cccc4s3)C2)nn1
Percent Effect (30.3 µM, […]): 15.05%

Cc1ccc(C(=O)NCC(O)CN2CCCC2=O)cc1Cl (centres undefined)
Percent Effect (30.3 µM, […]): -2.277%

Cn1c(CCNC(=O)C2CCCN(C3CCOCC3)C2)n[nH]c1=O (centres undefined)
Percent Effect (30.3 µM, […]): 60.82%

O=C(NCCc1c[nH]cn1)C1CCCN(C2CCOCC2)C1 (centres undefined)
Percent Effect (30.3 µM, […]): -4.763%

Cc1csc(CCNC(=O)C2CCCN(C3CCOCC3)C2)n1 (centres undefined)
Percent Effect (30.3 µM, […]): -3.021%

CC(C)c1nc(CN(C)C(=O)C2CC(=O)N(Cc3ccncc3)C2)cs1 (centres undefined)
Percent Effect (30.3 µM, […]): 1.333%

O=C(NC1COC2(CCN(Cc3ccccn3)CC2)C1)c1ccccn1.O=C(O)C(F)(F)F (centres undefined)
Percent Effect (30 µM, 30.03 µM): 99.23%

Cn1ccnc1CN1CCC2(CC1)CC(NC(=O)c1ccccn1)CO2.O=C(O)C(F)(F)F (centres undefined)
Percent Effect (30 µM, 30.03 µM): 2.919%

Cc1nc(C(=O)N(C)C)nn1-c1ccccc1C(C)C
Percent Effect (30.3 µM, […]): 17.02%

CCN1CC2(CC1=O)CN(Cc1cnn(C)c1)CCN(C(C)=O)C2.O=C(O)C(F)(F)F (centres undefined)
Percent Effect (30 µM, 30.03 µM): 8.348%

O=C(NCCc1ccccc1)C1CCC(Cn2cnnn2)CC1 (centres undefined)
Percent Effect (30 µM, 30.03 µM): 4.824%

COCC(=O)N1CCN(S(=O)(=O)c2ccccc2)[C@H]2CS(=O)(=O)C[C@H]21
Percent Effect (30.3 µM, […]): 50.92%

COCC(=O)N1CCN(S(=O)(=O)c2cccs2)[C@H]2CS(=O)(=O)C[C@H]21
Percent Effect (30.3 µM, […]): -6.326%

CCC(=O)N1CCN(S(=O)(=O)c2cccc(F)c2)[C@H]2CS(=O)(=O)C[C@H]21
Percent Effect (30.3 µM, […]): 19.41%

CS(=O)(=O)CC(=O)N1C[C@@H]2COC[C@]2(c2nnc(C3CC3)o2)C1
Percent Effect (30 µM, 30.03 µM): 6.501%

COc1cccc2c1ccn2CCC(=O)Nc1c2c(nn1C)CSC2
Percent Effect (30.3 µM, […]): -9.12%

CCN(CC)C(=O)CS(=O)(=O)c1cc(OC)c(OC)cc1C
Percent Effect (30.3 µM, […]): -79.93%

N#Cc1c(F)cccc1N1CCN(C(=O)Nc2nncs2)CC1
Percent Effect (30.3 µM, […]): 50.08%

N#Cc1c(F)cccc1N1CCC(C(=O)Nc2nccs2)CC1
Percent Effect (30.3 µM, […]): 8.432%

N#Cc1c(F)cccc1N1CCCC(C(=O)Nc2nncs2)C1 (centres undefined)
Percent Effect (30.3 µM, […]): 39.68%
